To fix the notation:
B1: chr2:39006174:39006175:+_ENSG00000152147_ENST00000409566|hu_mus|FALSE|FALSE (ssRNA)
RNA: GGGAGUUCUACAGUCCGACGAUCUACUCCUUCUCACAGGCUAUCACUCUCACUUCUUUAUAAACGUAAUCUUCCCAUUCUAAGGGGCUUUUCUUCAUCCAUUCGCUCAUGGUUACCAGUUGCCCAGAUUCUUUCUAGAUGACUCAACAGAGGAUUGAGCAUCA
B2: 8805033_8805153_1671_3pUTR_ENSMUSG00000021147_ENSMUST00000021572|mouse|control|control (ssRNA)
RNA: GGGAGUUCUACAGUCCGACGAUCAACUUGGAGCUAAGGAACAUCAGUGACUUAUUUUUCUUGUAACAGUGCAGGAAUAUUGAUGUUCCACCCAAUAGCUUGCCUAUCGAACCCACAGGUAAAUAGAUUGCAUAUGGGGUGGUCCAACAGAGGAUUGAGCAUCA
B3: chr2:46850943:46850944:+_ENSG00000119878_ENST00000238892|hu_hu|FALSE|FALSE (ssRNA)
RNA: GGGAGUUCUACAGUCCGACGAUCGUAGGCACAGCCCUGGCAGUAAUGAGAACCUGGUUGGUGCACAGAACUUUUACAAAUUCUACAAGUGGAGAACUUAUUCUUUCCAUAUGGAUCAAAUCUUGCUUUUUUUGAAGUCAAAGCCAACAGAGGAUUGAGCAUCA
B4: 72481967_72485090_997_CDS_ENSMUSG00000030516_ENSMUST00000102592|mouse|control|control (ssRNA)
RNA: GGGAGUUCUACAGUCCGACGAUCUGCUGCCAAACUAUCUUGUGAAAUUUCCUUUACAAAUAUAUGGCUGGCCAAUCGAAGACCAUAUUCUUCAUUUUUCCGAGACUUCACCAGUGUGACCUUGGUGGGCUUUGCGGGCUGACUCAACAGAGGAUUGAGCAUCA
B5: chr18:46664354:46664355:-_ENSMUSG00000033319_ENSMUST00000036226|mus_hu|FALSE|FALSE (ssRNA)
RNA: GGGAGUUCUACAGUCCGACGAUCGGAAAAAACUGUAGUAGAAAUGGUUAGGACAAACAAUAAAGUAGAAACAGGGGGGAAACUUGAGAAGAGAAGAAAGAAGCAAGAAAAAAAGACUUUCAAUUGUAUAAAAUUCACAAACCACAACAGAGGAUUGAGCAUCA
B6: chr7:141438946:141438947:+_ENSG00000106028_ENST00000265304|hu_mus|hu_hu_hu_mus_True|8_98 (ssRNA)
RNA: GGGAGUUCUACAGUCCGACGAUCGACGAAAUACCUGACAGGUCUUCCUUCGAAACAUGGCUUCUGUUUUUCUUACAACCUAAUCUUUAGGCUUUUCCUAAAGGAAAGAAAGAAAAGAGAAAAAUGAGCAGGGGAUCAACUACACAACAGAGGAUUGAGCAUCA
B7: chr11:86070927:86070928:-_ENSMUSG00000018068_ENSMUST00000018212|mus_mus|FALSE|FALSE (ssRNA)
RNA: GGGAGUUCUACAGUCCGACGAUCUGGCACCAACAGUGCCGUCGACAGAGCGAGAAUCAGAAUGGGGACACUGCAAAAAAAAAAAAAAAAGUAAAAAGGAAAGGGAAAAAAAAGGGAGAAGCAACCAGGAGAGAGGGGAAAGCACAACAGAGGAUUGAGCAUCA
B8: chrX:71549400:71549401:+_ENSMUSG00000019087_ENSMUST00000019231|mus_hu|mus_mus_mus_hu_False|8_58 (ssRNA)
RNA: GGGAGUUCUACAGUCCGACGAUCGCAGUAGGAAGAGGGAAGCUCUUCAGUCCAGUGCGCUGCAGGGUGGGAAAGCACAACCUAGACCACCGUCCCACCCUCAACCCCCCCACUGGCACAGGGUCACAUCUGGGUCAUCAAAGACAACAGAGGAUUGAGCAUCA
B9: chr4:88365945:88365946:-_ENSMUSG00000070923_ENSMUST00000094993|mus_mus|motif|central (ssRNA)
RNA: GGGAGUUCUACAGUCCGACGAUCACUUGUAUAGCCAUUUACUAAACAAUAUCAAGCCAAACCAAAAAAAAAAAAGGGUCGGAGUUACCUUUUUGUCUAUUAACUGUAGCAAUAAGGAGAAACAAUACAAGGGGAUGAACAAGACAACAGAGGAUUGAGCAUCA
B10: chr16:45711415:45711416:-_ENSMUSG00000022658_ENSMUST00000096057|mus_mus|FALSE|FALSE (ssRNA)
RNA: GGGAGUUCUACAGUCCGACGAUCAUUAGGAUACGUUCUGUGAGUCAAGGAGAGAAACUUUUUGGCAAAUAAAUAAAUAAAUAAUCAAACAAACCAAGACCUUAGGGCACAGGAGGUCAGAGAGGAAAGGGAGUCUUUGCAUAGCAACAGAGGAUUGAGCAUCA
B11: chrX:71549400:71549401:+_ENSMUSG00000019087_ENSMUST00000019231|mus_hu|mus_mus_mus_hu_False|8_88 (ssRNA)
RNA: GGGAGUUCUACAGUCCGACGAUCGCAGUAGGAAGAGGGAAGCUCUUCAUCCACUGUCGCUGCAGGGUGGGAAAGCAACAACACGGACACCGUCCCACCCUCAACCCCCCCACUGGCACAGGGUCACAUCUGGGUCAUCAAAGACAACAGAGGAUUGAGCAUCA
B12: chr3:148802587:148802588:-_ENSG00000071794_ENST00000310053|hu_mus|hu_hu_hu_mus_False|18_58 (ssRNA)
RNA: GGGAGUUCUACAGUCCGACGAUCUCCAACAACUUGUCCUCUCAUAGUUCCAAAUAAAACCAAAUCUUGCUCUUCAUCACUAGUUAGGAAGUCAUCUGGAGGAAUAAUGUCUUGGAAUUCAAAACGUGGCAAGAAAGUUGAGUACAACAGAGGAUUGAGCAUCA
B13: chr4:128986876:128986877:-_ENSMUSG00000057236_ENSMUST00000102598|mus_mus|motif|central (ssRNA)
RNA: GGGAGUUCUACAGUCCGACGAUCGAUGGUGAGACAGGUCAACCAAAAUGGAGAUGGCAUCAAACUAUAGUGGUCAAAGACGGACCCCUAAAAAAGCAACUUUUAUCAAGGAUUAAUUUAAUCUUAAAAACAAACACAAACUAGCAACAGAGGAUUGAGCAUCA
B14: chr7:97110809:97110810:-_ENSMUSG00000030619_ENSMUST00000107234|mus_mus|FALSE|FALSE (ssRNA)
RNA: GGGAGUUCUACAGUCCGACGAUCACAAGACUUGGAAAGUAUCAAAUCGCCUAACCAUCGCACACAAUCAACAUAAUUCCUAUGUAUGUCUCUGGUAGAAAAGUCAGGAAAGUGGAUUUUCUGGGAAAUAAAUGGCCUGUUAGUCAACAGAGGAUUGAGCAUCA
B15: chr10:112362727:112362728:-_ENSMUSG00000074748_ENSMUST00000099276|mus_mus|FALSE|FALSE (ssRNA)
RNA: GGGAGUUCUACAGUCCGACGAUCGAUCCCAGCAUGCGAUAAUGCCAGGUAGUGGCCCCUGGGCAUGCGAUGGUGGGAACUAAUUUACUGAAGAAAAAAGCACAAACCACAGAAAAUGUAAAGAACCCCUUCCCCCUAUACACACAACAGAGGAUUGAGCAUCA

In all, about 24,000 sequences were measured (“enrichment r”: median about 0.99, highest 2% from about 3.7 on). The sample as a whole holds a higher share of the highest values than the screen did.

The assay deals with T1, UNK ZnF1-3 (human, UniProt Q9C0B0 31-174).
T1 sequence: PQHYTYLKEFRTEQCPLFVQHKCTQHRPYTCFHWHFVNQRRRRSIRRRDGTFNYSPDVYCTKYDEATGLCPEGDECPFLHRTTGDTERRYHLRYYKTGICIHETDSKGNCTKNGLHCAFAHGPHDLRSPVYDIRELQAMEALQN
As to the kind of experiment: nsRBNS (natural sequence RNA bind-n-seq); RBNS binding buffer (assumed for nsRBNS): 25 mM Tris pH 7.5, 150 mM KCl, 3 mM MgCl2, 0.01% Triton X-100, 500 ug/ml BSA, 20 U/ml SUPERase-In, 4 C; UNK is unkempt and MSI1 is Musashi-1; names of the RNAs are library labels; protein concentration not given here; high values mean tight binding.
Regarding B1, the binding signal turned out to be 0.786 enrichment R.
B2: the binding signal is 0.759 enrichment R.
For B3 the value was 0.978 enrichment R; for B4, 0.579 enrichment R.
For B5, the binding signal is 5.26 enrichment R.
B6 displayed a binding signal of 0.543 enrichment R.
With B7 the figure was 8.95 enrichment R; with B8, 1.31 enrichment R; with B9, 1.54 enrichment R.
In turn, B10 returned a binding signal of 3.91 enrichment R.
The molecule B11 had a binding signal of 1.14 enrichment R.
B12: the binding signal was 1.29 enrichment R.
B13: the binding signal stood at 4.74 enrichment R.
The molecule B14 yielded a binding signal of 1.38 enrichment R.
Take B15: the binding signal worked out at 1.77 enrichment R.

Values taken from publication PMC12136788.
